# Results: PubChem BioAssay (NCI)
# Compounds without any hit were thinned out: in the full panel of roughly 83,000, 20% have a hit.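 Cells were grown in 96-well plates and exposed to the test compound at a single concentration for 48 hours; results are reported as percent growth, with values below 10 considered active.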 A number with no mark means an inactive call. Calls of active or inactive are those of the source.
# Tested on: UO-31 renal
# Assay: NCI-60 one-dose screen, 48 h (100 = growth as untreated, 0 = no growth, -100 = all killed)
# Conditions: 10 µM unless noted
# Experimental: Growth inhibition of the UO-31 human tumor cell line is measured as a screen for anti-cancer activity. Cells are grown in 96 well plates and exposed to the test compound for 48 hours. Compounds are tested at a single concentration, which is 10^-5 M for most compounds. The reported endpoint is percent growth (GI% or GIPRCNT), where numbers from 0 - 100% represent growth inhibition, and numbers from -100% - 0 represent cell death. For example, a value of 40 represents 60% growth inhibition. A value of 0 means no net growth occurred over the course of the experiment. A value of -40 indicates 40% of cells at the beginning of the experiment died by the end of the experiment. A value of -100 means all cells are dead at the end of the experiment.
# NCI-60 Human Tumor Cell Lines Screen was performed using the standard one-dose NCI protocol, which is described in more detail at https://dtp.cancer.gov/discovery_development/nci-60/default.htm.
# Compounds with GIPRCNT values below 10 were considered active. Activity score was based on GIPRCNT using the following formula: […]
# Score is 0 for GIPRCNT values of 100 or above, 50 for GIPRCNT values of 0, and 100 for GIPRCNT values of -100.
row,Structure (SMILES),growth
1,O=C1N=C(N2CCOCC2)S/C1=C\c1cn(-c2ccccc2)nc1-c1ccccc1,44.3%
2,C[C@]12CCC(=O)C=C1CCC1C2[C@@H](O)C[C@@]2(C)C1CC[C@]2(O)C(=O)COC(=O)CCC(=O)O (stereo not given in full),84.1%
3,Cc1ccc(/C=C(/C#N)n2nnc3ncccc32)cc1,24.3%
4,CCCCCCCCN(CCO)CCCCCCCC,80.2%
5,FCc1ncc(-c2ccc(C(F)(F)F)cc2)c(NC2CCCCCC2)n1,11.1% [100 µM]
6,Clc1ccc2[nH]cc(-c3cncn3CCc3ccccc3)c2c1,42.2%
7,CCOC(=O)N1CCC(N=C2CSc3nnc(-c4cc(C(F)(F)F)cc(C(F)(F)F)c4)n3N2)CC1,34.2%
8,COc1ccc(C(=O)/C=C/c2cccc(Nc3ccnc4cc(Cl)ccc34)c2)cc1,6.64% (active)
9,O=c1c2ccccc2c2nccn2c2cc(Cl)ccc12,70.7%
10,COc1cc(C2CC(C3C(=O)N(C)C(=O)N(C)C3=O)=NN2C=O)cc(OC)c1OC (stereo not given),101%
11,CCC(C)C1NC(=O)C(CCNCS(=O)(=O)O)NC(=O)C(NC(=O)C(CCNCS(=O)(=O)O)NC(=O)C(NC(=O)C(CCNCS(=O)(=O)O)NC(=O)CCCCC(C)C)C(C)O)CCNC(=O)C(C(C)O)NC(=O)C(CCNCS(=O)(=O)O)NC(=O)C(CCNCS(=O)(=O)O)NC(=O)C(C(C)CC)NC1=O (stereo not given),75%
12,CCCCc1n(Cc2ccc3ccccc3c2)cc[n+]1Cc1ccc2ccccc2c1,18.9%
13,Cc1cc(C(=O)Nc2ccc3cc(CN4CCOCC4)ccc3n2)c(C)n1-c1ccccc1,53.3%
14,COC(=O)[C@H](Cc1cn(C)cn1)NC(=O)[C@H](Cc1ccccc1)NC(=O)Nc1cc(C(F)(F)F)cc(C(F)(F)F)c1,-93.4% [100 µM] (active)
15,CCCCCCCCCCNCCSS(=O)(=O)O,70.6%
16,O=C(CNC(=O)c1cccc2ccccc12)Nc1ccccc1Oc1cccc(O)c1,44.5% [5 µM]
17,COC(=O)c1cc2c(/C=C3/NC(=S)NC3=O)coc2n1C,50%
18,CCCCCN1C(=O)CCC1=O,85.8%
19,O=C(CSc1ncc(-c2ccccc2)n1-c1ccccc1)Nc1ccc(-c2nc3ccccc3s2)cc1,98.4%
20,C=C1CC[C@@H]2[C@](C)(COC(C)=O)[C@H](OC(C)=O)CC[C@@]2(C)[C@@H]1CC(NCc1ccccc1)C1=CCOC1=O (stereo not given in full),29.1%

row,Structure (SMILES),growth
1,O=C(COc1cccc(/C=C2\Cc3ccccc3C2=O)c1)c1ccc(Cl)cc1,18.5%
2,NC(=O)c1cc(Cl)ccc1NC(=O)c1ccccc1-c1ccccc1,30.7%
3,C=C1CCC2C(C)(COC(=O)CC)C(OC(=O)CC)CCC2(C)C1C/C=C1/C(=O)OCC1OC(=O)CC (stereo not given),-72.2% (active)
4,NC(=O)NC1(C(=O)O)CCCC1,101%
5,Cc1[nH]ccc2cc3nc4ccccc4c3cc12,8.89% (active)
6,O=C1/C(=C/c2ccccc2Cl)CCc2ccccc21,97.4%
7,CCOC(=O)Nc1ccc2c3c(cccc13)-c1ccccc1-2,21.1%
8,COc1cc(-c2nc3sc4c(c3c(=O)[nH]2)CCCCCC4)cc(OC)c1OC,27.8%
9,CCCCCCCCCCOC(C)=O,89%
10,COc1ccc2ncccc2c1Cc1c(OC)ccc2ncccc12,55.6%
11,CO[C@H]1/C=C/O[C@@]2(C)Oc3c(C)c(O)c4c(O)c(c(/C=N/N5C(C)CN(Cc6ccc(C#N)cc6)CC5C)c(O)c4c3C2=O)NC(=O)/C(C)=C\C=C\[C@H](C)[C@H](O)[C@@H](C)[C@@H](O)[C@@H](C)[C@H](OC(C)=O)[C@@H]1C (stereo not given in full),24.6%
12,COc1cc(/C=C/c2cc(/C=C/c3ccc(O)c(OC)c3)n(C(=O)c3ccc(Cl)cc3)n2)ccc1O,0.559% (active)
13,CSc1nc(N)c2c(n1)N(C)C=NS2(=O)=O,87.1%
14,C=C(CN1CCc2c([nH]c3ccccc23)C1)c1ccc(C(=O)Nc2ccon2)cc1,30.7%
15,O=C1C=CC(=O)N1c1ccccc1N1C(=O)C=CC1=O,79.4%
16,O=C(CN1CCN(c2ccc(Cl)cc2)CC1)N1CCN(c2nnc(-c3ccccc3)c(-c3ccccc3)n2)CC1,14.6%
17,O=C(O)c1ccc2cccnc2c1O,-5.79% (active)
18,CCCCCCCSc1ncnc2[nH]ncc12,60.6%
19,O=C1/C(=C/c2cccc(Cl)c2)CCc2ccccc21,76.1%
20,COc1ccc(N2CCN(CC(=O)N3CCN(c4nnc(-c5ccccc5)c(-c5ccccc5)n4)CC3)CC2)cc1,24.9%
